# Screens as filed in PubChem.
# Hits are enriched below; roughly 2% of the tested compounds scored in any of these assays.
# Yeast superoxide: caloric restriction mimetics inhibiting age-related superoxide in yeast. S. cerevisiae aged cells, superoxide DHE fluorescence; hits give low values. superoxide response (% of plate mean), % at 10 µM. actives 0.18% (n = 330,000). AID 2690;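 active means superoxide response under a set limit, about three screen SD below normal, cut at about 65% in these data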;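 further: yeast aged for seven days with compound at 30 °C before DHE staining; 100% = average MFI of all compound-treated wells on the plate with controls excluded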
# SKKanGAS inh: blocks kanamycin growth of S. pyogenes SKKanGAS strain. BacTiter-Glo, 6 h. AID 1662. actives 1.3% (n = 300,000). inhibition, % at 7.5 µM;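 active means mean replicate score, as percent of positive control median, at least 50; inconclusive means mean below 50 but one replicate at or above 50; inactive means mean and every replicate below 50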;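 further: strain carries kanamycin resistance gene driven by streptokinase promoter and grows in 40 µg/ml kanamycin; loss of luminescence reflects streptokinase promoter inhibition or plain growth inhibition; 0% = median of DMSO wells and 100% = positive control at its reference dose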
# PolyA inhibitor: inhibitors of polyadenylation in S. cerevisiae | actives 0.02% (n = 300,000) | activity score, % at 12 µM | AID 1875 | S. cerevisiae SKY197-pL101 polyadenylation reporter, beta-gal luminescence; efflux-impaired pdr1/pdr3 knockout yeast; score 100 = 6 SD above DMSO;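 active means lowest replicate activity score at least 50, where 100 means six control SD above control mean; inconclusive means lowest score under 50 but half or more replicates reach 50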;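 further: yeast exposed to compound for 9 h at 30 °C; higher score means more reporter readthrough which indicates perturbed polyadenylation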
# Calb FLC: C. albicans growth modulation with fluconazole; actives 0.57% (n = 300,000); AID 1979; C. albicans CaCi-2 (fluconazole-resistant clinical isolate) + fluconazole, Alamar Blue growth, 48 h; growth inhibition, % (test concentration not listed);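 active means growth inhibition above about 58% in most replicates, limit read from the data, passing the limit was not always enough; inconclusive means exactly half the replicates above a set limit; inactive means most replicates below a set limit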;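 further: all wells also contain fluconazole at 8 µg/ml as a sub-toxic cotreatment; 0% = median of DMSO wells and 100% = median of geldanamycin control wells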
# Platelet DG rel: modulates dense granule release in human platelets; human platelet-rich plasma, SFLLRN dense granule ATP release, luminescence; inhibition, %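 (compounds screened at 7.5 µM in platelet-rich plasma)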; actives 0.22% (n = 300,000); AID 1663;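 active means mean replicate score, as percent of positive control, at or above 50; inconclusive means mean below 50 but at least one replicate at or above 50; inactive means mean and every replicate below 50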
# Numbers without * were called inactive; i = inactive; ? = inconclusive; nt = not tested or not shown.
SMILES,Yeast superoxide,SKKanGAS inh,PolyA inhibitor,Calb FLC,Platelet DG rel
Cc1ccc(S(=O)(=O)N2CCCCC2)cc1C(=O)N1CCCC1,90,1,-15,-2,-2
CCOC(=O)c1sc(NC(=O)c2sccc2C)cc1C,107,3,11,-16,62*
CN(CCc1ccccn1)C(=O)CCC1CCCN(C(=O)c2cccc(N(C)C)c2)C1 (stereo unspecified),108,0,9,-4,18
CCCCC(=O)NC(c1ccc([N+](=O)[O-])cc1)c1c(O)ccc2ccccc12 (stereo unspecified),108,41,-2,18,-1
CC(=O)OCC1=C(C(=O)O)N2C(=O)C(NC(=O)CCn3nc(C(F)(F)F)c(Br)c3C3CC3)C2SC1 (stereo unspecified),103,110*,-7,7,-10
COc1ccc(CNC(=O)Cn2nnc3ccccc3c2=O)cc1,100,-10,-20,-3,2
Cc1ccc(NC(=O)CSCC(=O)N2CCCc3ccccc32)cc1,107,0,9,4,1
Cc1ccc(S(=O)(=O)NC(=O)Nc2cc(C(C)(C)C)on2)cc1,97,2,-2,-4,7
OC(c1ccc(OCc2ccccc2)cc1)c1nnc(-c2ccccc2)o1 (stereo unspecified),95,57*,-14,-17,3
C=CCNC(=S)NNC(=O)c1ccc(OCCC)cc1,104,1,12,11,2
Cc1cccc(NCC(=O)N/N=C\c2cccc(Oc3ccccc3)c2)c1,99,58*,0,-6,6
O=C1C(=O)N(c2ccccn2)C(c2ccc(Br)cc2)/C1=C(/O)c1ccc(Br)cc1 (stereo unspecified),98,69*,-9,-3,14
C=CCCC(=O)N1CCCC(Cc2cccc(Cl)c2)(C(=O)OCC)C1 (stereo unspecified),111,-1,9,6,1
Cc1ccc2nc(Nc3nc(-c4ccccc4)cc(=O)[nH]3)nc(C)c2c1,116,95*,24,3,0
Cc1c(/C=N/NC(=O)CNc2ccccc2)c2ccccn2c1C(=O)c1ccccc1,95,25,9,3,-15
CC(=O)c1c(O)cc(O)c(C(C)=O)c1O,123,91*,-5,0,-3
CCCOc1ccc(C(=O)NNC(=S)NC(=O)CC)cc1,i,106*,-18,85*,5
Fc1ccc(-[n+]2nc(Nc3ccccc3)sc2-c2c3ccccc3cc3ccccc23)cc1,94,57*,7,17,0
CCOC(=O)CC(/C(C)=N\O)c1ccccc1 (stereo unspecified),102,2,1,99*,0
CN(C)Cc1nc2ccccc2c(=O)n1Cc1nc(-c2cc3ccccc3o2)cs1,94,74*,-6,-8,11
CN1C(=O)/C(=C\c2cc(N=Nc3ccccc3)ccc2O)SC1=S,100,83*,7,-12,7
O=C(Cc1ccccc1)Nc1ncccc1Cl,97,-1,3,-1,-8
CCOc1ccc(C(=O)NC(=S)N2CCN(c3ccc(C(F)(F)F)cc3[N+](=O)[O-])CC2)cc1,97,2,21,3,-12
Oc1nc(Nc2ccc(Cl)cc2Cl)sc1/C=C1\C=Nc2ccccc21,100,115*,-62,-10,-1
CCOC(=O)N1CCN(C(=O)CCCN2C(=O)CSc3nc(C)cc(C)c32)CC1,105,-5,12,-6,53*
SMILES,Yeast superoxide,SKKanGAS inh,PolyA inhibitor,Calb FLC,Platelet DG rel
O=C(CSc1nc2ccccc2o1)Nc1cc(C(F)(F)F)ccc1N1CCOCC1,83,2,1,0,4
Cc1ccc(C(=O)c2ccccc2C(=O)OCC(=O)N2C(C)CCCC2C)cc1 (stereo unspecified),108,nt,nt,nt,nt
Cc1ccc(S(=O)(=O)N2CCCC2CNC(=O)C(=O)Nc2ccc(F)cc2F)cc1 (stereo unspecified),86,-4,17,4,5
O=C(N1CCOCC1)N1CCc2ccccc21,102,-4,-9,-8,-4
CN1CCN(c2ccc(CNS(=O)(=O)c3ccc(Cl)cc3)cc2)CC1,109,-1,0,-14,9
Nc1nonc1-n1nnc(C(=O)N/N=C/c2cc(Cl)ccc2O)c1CN1CCCCCC1,83,50*,2,101*,-10
O=C(CSc1nnc(CNC(=O)c2ccccc2)o1)NCc1ccccc1Cl,96,18,3,2,-6
CCCCNc1c(-c2ccc(OC)c(SC3CCCCC3)c2)nc2cnccn12,99,104*,1,39,2
CC(C)=CCc1c(O)cc2c(=O)c3ccc(O)cc3oc2c1O,107,16,-1,1,-8
Cc1ccc(S(=O)(=O)N(C)C)cc1NC(=O)C(C)OC(=O)C1CCCC1 (stereo unspecified),78,-2,0,-5,35
O=[N+]([O-])c1cccc(/C=C/c2ccncc2)c1,97,4,6,-5,7
Cc1cc(C)n(-c2nc(Nc3ccccc3C(F)(F)F)nc(-n3nc(C)cc3C)n2)n1,82,135*,-15,21,7
N#Cc1c(Nc2cccc(F)c2)sc2c(O)cc(=O)[nH]c12,103,113*,9,-6,2
Cc1cccc(Nc2nc(N)nc(CN3CCN(c4ccccc4)CC3)n2)c1,89,?,-14,52,-2
COc1ccc(-c2csc(NC(=O)c3ccccc3NS(=O)(=O)c3ccc(F)c(F)c3)n2)cc1,116,84*,2,45,-16
O=C(N/N=C/c1cc([N+](=O)[O-])ccc1O)c1cccc2ccccc12,89,94*,1,39,-7
Cc1cc(C)nc(SCC(=O)Nc2nc(-c3ccccc3)c(-c3ccccc3)o2)n1,100,24,-18,9,-1
Cn1c2c(c(=O)n(C)c1=O)C(C(F)(F)F)(C(F)(F)F)N=C(c1ccc(Cl)cc1)N2,100,15,-14,84*,6
COc1ccc(/C=C/CN2CCCC(CCC(=O)NCc3ccc(F)c(F)c3)C2)cc1 (stereo unspecified),86,-5,-8,-7,9
CC(=NCCc1c(C)[nH]c2ccc(OC(F)(F)F)cc12)C1=C(O)CC(c2ccccc2)CC1=O (stereo unspecified),65*,20,-3,-22,-3
COc1cccc(-c2ccc(=O)n(CC(=O)Nc3ccc(S(=O)(=O)NCC(C)C)cc3)n2)c1,101,4,0,0,-3
COc1ccc2c(C)nc(Nc3nc(-c4ccccc4)cc(=O)[nH]3)nc2c1,97,74*,-2,7,-2
O=C(c1ccc(-c2ccccc2)cc1)N1CCN(c2ccccc2F)CC1,98,5,-12,13,-2
O=C(O)c1ccc(-c2nc(-c3ccc(Cl)c(Cl)c3)cs2)cc1,71,57*,-23,89*,-2
Cc1c(C(N)=O)sc2ncn(CC(=O)N(C)C3CCCCC3)c(=O)c12,112,2,8,-2,10
SMILES,Yeast superoxide,SKKanGAS inh,PolyA inhibitor,Calb FLC,Platelet DG rel
Cc1noc(NC(=O)c2ccc(Cl)c(Cl)c2)c1Cl,113,-6,?,89*,-2
CCN(CC(=O)NCc1cccs1)S(=O)(=O)c1cccc(Br)c1,85,nt,nt,nt,nt
C=CCNc1ncnc2c1ncn2C1OC(CO)C(O)C1O (stereo unspecified),122,7,-7,-6,31
CN(C(=O)COc1cccc(C#N)c1)C1CCS(=O)(=O)C1 (stereo unspecified),86,nt,nt,nt,nt
O=C(COS(=O)c1ccccc1)Nc1cc(Cl)ccc1N1CCOCC1 (stereo unspecified),100,-3,-8,64*,-6
O=C(NC(Cc1c[nH]c2ccccc12)C(=O)N/N=C/c1cccc2ccccc12)c1cccs1 (stereo unspecified),78,60*,6,19,7
